# From PMC7862700, “An all-to-all approach to the identification of sequence-specific readers for epigenetic DNA modifications on cytosine”
# How the values were obtained:
# Experiment in all cases: DAPPL (digital affinity profiling via proximity ligation, sequencing); 10 mM Tris-HCl pH 7.5, 50 mM NaCl, 1 mM DTT, 4% glycerol, room temperature, 30 min; GST-TFs on glutathione beads, 16-mer random dsDNA library, 0.1% formaldehyde crosslink after washing; high values mean tight binding
# [1] = molecular target: T1, FLI1 (Homo sapiens, UniProt Q01543 1-452); settings: protein: recombinant; tags: N-terminal GST; dsDNA, one strand shown
# T1 sequence: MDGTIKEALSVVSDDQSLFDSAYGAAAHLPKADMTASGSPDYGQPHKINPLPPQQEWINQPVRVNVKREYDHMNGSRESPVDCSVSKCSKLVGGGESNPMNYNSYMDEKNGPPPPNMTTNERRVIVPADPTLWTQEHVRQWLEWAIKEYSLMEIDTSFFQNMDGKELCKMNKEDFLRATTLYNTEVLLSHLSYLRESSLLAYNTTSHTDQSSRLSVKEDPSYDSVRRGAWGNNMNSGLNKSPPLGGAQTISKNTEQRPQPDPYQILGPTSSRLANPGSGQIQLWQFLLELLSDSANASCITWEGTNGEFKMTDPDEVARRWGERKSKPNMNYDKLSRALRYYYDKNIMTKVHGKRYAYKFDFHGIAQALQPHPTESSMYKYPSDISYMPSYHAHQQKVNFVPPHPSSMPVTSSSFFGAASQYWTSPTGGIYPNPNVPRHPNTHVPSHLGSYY
# Outline: (§1)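 Each value of binding signal is a hexamer's read frequency for a factor divided by the same hexamer's frequency in the tag-only sample. Barcoded, bead-captured GST fusions of human transcription factors made in yeast were pooled with that sample and incubated with 200 nmole of a random double-stranded 16-mer DNA library in Tris/NaCl/DTT/glycerol buffer at room temperature for 30 min. Washing, 0.1% formaldehyde crosslinking, proximity ligation, PCR and Illumina NextSeq500 sequencing followed.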
# [2] = molecular target: T2, ELK1 (Homo sapiens, UniProt P19419 1-428); settings: protein: recombinant; tags: N-terminal GST; dsDNA, one strand shown
# T2 sequence: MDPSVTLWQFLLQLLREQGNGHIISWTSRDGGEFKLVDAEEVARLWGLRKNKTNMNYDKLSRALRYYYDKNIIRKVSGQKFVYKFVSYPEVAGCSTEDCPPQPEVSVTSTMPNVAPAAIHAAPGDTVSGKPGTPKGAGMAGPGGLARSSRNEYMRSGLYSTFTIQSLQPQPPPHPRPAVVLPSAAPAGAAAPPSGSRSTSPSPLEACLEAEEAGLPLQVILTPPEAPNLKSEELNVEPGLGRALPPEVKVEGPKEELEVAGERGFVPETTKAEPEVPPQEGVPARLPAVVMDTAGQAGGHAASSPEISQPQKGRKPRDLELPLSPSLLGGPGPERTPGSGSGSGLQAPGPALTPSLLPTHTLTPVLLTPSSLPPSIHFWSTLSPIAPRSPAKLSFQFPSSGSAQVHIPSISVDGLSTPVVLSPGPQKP
# Outline: as §1
# [3] = molecular target: T3, GABPA (Homo sapiens, UniProt Q06546 1-454); settings: protein: recombinant; tags: N-terminal GST; dsDNA, one strand shown
# T3 sequence: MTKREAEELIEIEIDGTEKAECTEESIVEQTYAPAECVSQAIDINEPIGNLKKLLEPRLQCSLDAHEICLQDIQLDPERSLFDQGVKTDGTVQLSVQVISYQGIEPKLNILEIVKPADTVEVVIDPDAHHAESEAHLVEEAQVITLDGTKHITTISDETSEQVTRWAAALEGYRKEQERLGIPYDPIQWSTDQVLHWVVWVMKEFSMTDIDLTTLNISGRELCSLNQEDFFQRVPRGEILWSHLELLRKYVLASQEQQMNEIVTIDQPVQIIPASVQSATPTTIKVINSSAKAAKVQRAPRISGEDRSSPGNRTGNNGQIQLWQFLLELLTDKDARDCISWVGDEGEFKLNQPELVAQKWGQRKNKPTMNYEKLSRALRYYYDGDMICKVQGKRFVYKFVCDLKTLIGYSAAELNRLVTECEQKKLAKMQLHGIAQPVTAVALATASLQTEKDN
# Outline: as §1
# [4] = molecular target: T4, ERG (Homo sapiens, UniProt P11308 1-479); settings: protein: recombinant; tags: N-terminal GST; dsDNA, one strand shown
# T4 sequence: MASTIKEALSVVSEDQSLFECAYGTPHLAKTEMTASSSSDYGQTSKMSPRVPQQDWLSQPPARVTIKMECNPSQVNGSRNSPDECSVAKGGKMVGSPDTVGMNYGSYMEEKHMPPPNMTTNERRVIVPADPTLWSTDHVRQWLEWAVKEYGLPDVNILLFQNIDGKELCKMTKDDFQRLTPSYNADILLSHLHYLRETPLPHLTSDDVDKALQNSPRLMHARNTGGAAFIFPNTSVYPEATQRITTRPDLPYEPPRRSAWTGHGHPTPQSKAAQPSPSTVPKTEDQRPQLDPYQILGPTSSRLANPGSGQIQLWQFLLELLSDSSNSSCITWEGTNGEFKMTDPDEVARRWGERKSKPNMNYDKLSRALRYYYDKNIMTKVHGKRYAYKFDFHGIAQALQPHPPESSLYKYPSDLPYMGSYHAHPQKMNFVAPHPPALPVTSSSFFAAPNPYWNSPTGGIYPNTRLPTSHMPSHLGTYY
# Outline: as §1
# [5] = molecular target: ELF1 (Homo sapiens, UniProt P32519 1-619); settings: protein: recombinant; tags: N-terminal GST; dsDNA, one strand shown
# Outline: as §1
# [6] = molecular target: T5, EHF (Homo sapiens, UniProt Q9NZC4 1-300); settings: protein: recombinant; tags: N-terminal GST; dsDNA, one strand shown
# T5 sequence: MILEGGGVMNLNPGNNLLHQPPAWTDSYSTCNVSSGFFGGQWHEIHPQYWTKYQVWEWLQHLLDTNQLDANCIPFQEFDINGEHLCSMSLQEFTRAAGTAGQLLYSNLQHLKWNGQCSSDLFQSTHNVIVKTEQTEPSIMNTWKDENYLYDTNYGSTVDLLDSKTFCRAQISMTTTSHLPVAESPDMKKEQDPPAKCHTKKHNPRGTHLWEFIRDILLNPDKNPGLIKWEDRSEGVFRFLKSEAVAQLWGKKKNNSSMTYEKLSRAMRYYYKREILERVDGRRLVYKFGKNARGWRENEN
# Outline: as §1
# [7] = molecular target: SPI1 (Homo sapiens, UniProt P17947 1-270); settings: protein: recombinant; tags: N-terminal GST; dsDNA, one strand shown
# Outline: as §1
# [8] = molecular target: SPIB (Homo sapiens, UniProt Q01892 1-262); settings: protein: recombinant; tags: N-terminal GST; dsDNA, one strand shown
# Outline: as §1
# [9] = molecular target: T6, ELK3 (Homo sapiens, UniProt P41970 1-407); settings: protein: recombinant; tags: N-terminal GST; dsDNA, one strand shown
# T6 sequence: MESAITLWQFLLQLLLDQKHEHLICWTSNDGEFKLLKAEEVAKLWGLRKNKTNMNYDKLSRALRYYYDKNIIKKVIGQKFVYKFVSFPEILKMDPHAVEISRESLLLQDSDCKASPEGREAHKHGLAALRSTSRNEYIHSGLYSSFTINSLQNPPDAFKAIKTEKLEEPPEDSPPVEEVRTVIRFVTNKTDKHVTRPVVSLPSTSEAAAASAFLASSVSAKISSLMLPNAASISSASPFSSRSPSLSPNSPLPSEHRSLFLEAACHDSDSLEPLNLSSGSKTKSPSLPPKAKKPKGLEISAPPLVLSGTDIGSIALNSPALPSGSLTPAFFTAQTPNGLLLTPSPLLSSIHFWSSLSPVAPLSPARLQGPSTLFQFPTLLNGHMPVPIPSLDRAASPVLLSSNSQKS
# Outline: as §1
# [10] = molecular target: T7, FEV (Homo sapiens, UniProt Q99581 1-238); settings: protein: recombinant; tags: N-terminal GST; dsDNA, one strand shown
# T7 sequence: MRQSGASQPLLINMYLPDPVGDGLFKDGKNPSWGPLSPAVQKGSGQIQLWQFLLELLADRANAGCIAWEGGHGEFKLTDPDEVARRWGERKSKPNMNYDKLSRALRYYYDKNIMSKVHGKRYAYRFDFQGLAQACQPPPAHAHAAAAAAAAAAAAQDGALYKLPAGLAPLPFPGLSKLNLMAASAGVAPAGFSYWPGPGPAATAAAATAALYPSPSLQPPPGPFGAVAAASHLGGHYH
# Outline: as §1
# [11] = molecular target: ETV5 (Homo sapiens, UniProt P41161 1-510); settings: protein: recombinant; tags: N-terminal GST; dsDNA, one strand shown
# Outline: as §1
# [12] = molecular target: HSF1 (Homo sapiens, UniProt Q00613 1-529); settings: protein: recombinant; tags: N-terminal GST; chain copies: 3; dsDNA, one strand shown
# Outline: as §1
# [13] = molecular target: T8, SPIC (Homo sapiens, UniProt Q8N5J4 1-248); settings: protein: recombinant; tags: N-terminal GST; dsDNA, one strand shown
# T8 sequence: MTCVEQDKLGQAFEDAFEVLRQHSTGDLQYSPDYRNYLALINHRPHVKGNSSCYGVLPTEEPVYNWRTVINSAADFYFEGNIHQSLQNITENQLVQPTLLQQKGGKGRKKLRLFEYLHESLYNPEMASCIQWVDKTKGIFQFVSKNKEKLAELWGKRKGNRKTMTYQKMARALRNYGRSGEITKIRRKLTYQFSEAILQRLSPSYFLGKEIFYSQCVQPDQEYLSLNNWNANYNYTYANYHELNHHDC
# Outline: as §1
# [14] = molecular target: ELF4 (Homo sapiens, UniProt Q99607 1-663); settings: protein: recombinant; tags: N-terminal GST; dsDNA, one strand shown
# Outline: as §1
# [15] = molecular target: T9, ELK4 (Homo sapiens, UniProt P28324-2 1-405); settings: protein: recombinant; tags: N-terminal GST; dsDNA, one strand shown
# T9 sequence: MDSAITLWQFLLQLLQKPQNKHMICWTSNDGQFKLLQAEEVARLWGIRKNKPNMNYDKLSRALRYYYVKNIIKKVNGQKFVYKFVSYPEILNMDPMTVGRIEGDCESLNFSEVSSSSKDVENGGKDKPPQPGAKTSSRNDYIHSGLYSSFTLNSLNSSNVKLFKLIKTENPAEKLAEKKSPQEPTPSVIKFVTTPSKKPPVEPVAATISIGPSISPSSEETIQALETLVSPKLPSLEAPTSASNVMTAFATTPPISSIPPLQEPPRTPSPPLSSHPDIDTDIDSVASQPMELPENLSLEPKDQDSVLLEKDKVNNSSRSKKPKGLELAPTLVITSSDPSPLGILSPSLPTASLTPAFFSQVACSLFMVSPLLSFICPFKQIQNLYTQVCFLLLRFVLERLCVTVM
# Outline: as §1
# [16] = molecular target: T10, ETV2 (Homo sapiens, UniProt O00321 1-342); settings: protein: recombinant; tags: N-terminal GST; dsDNA, one strand shown
# T10 sequence: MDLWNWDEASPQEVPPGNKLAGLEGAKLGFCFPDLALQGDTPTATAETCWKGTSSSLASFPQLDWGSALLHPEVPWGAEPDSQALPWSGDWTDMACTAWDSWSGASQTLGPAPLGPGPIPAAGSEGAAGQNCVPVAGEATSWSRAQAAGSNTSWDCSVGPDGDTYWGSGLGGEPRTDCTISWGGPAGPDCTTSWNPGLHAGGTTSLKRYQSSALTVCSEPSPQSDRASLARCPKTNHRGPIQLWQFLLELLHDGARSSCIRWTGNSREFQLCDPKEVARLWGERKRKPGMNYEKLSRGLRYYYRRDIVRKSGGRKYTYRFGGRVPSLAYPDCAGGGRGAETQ
# Outline: as §1
# [17] = molecular target: T11, ELF3 (Homo sapiens, UniProt P78545 1-371); settings: protein: recombinant; tags: N-terminal GST; dsDNA, one strand shown
# T11 sequence: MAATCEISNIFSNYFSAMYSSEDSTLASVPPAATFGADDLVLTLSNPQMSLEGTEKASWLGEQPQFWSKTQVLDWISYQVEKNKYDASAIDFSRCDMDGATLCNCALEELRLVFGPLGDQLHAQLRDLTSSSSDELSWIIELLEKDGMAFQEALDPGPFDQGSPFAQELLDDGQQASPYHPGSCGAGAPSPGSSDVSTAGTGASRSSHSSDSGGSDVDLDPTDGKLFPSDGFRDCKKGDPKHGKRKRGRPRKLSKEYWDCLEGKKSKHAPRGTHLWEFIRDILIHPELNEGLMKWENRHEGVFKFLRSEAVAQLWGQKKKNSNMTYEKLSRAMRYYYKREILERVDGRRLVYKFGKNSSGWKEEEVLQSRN
# Outline: as §1
# [18] = molecular target: CRX (Homo sapiens, UniProt O43186 1-299); settings: protein: recombinant; tags: N-terminal GST; dsDNA, one strand shown
# Outline: as §1
# [19] = molecular target: ETV1 (Homo sapiens, UniProt P50549 1-477); settings: protein: recombinant; tags: N-terminal GST; dsDNA, one strand shown
# Outline: as §1
# Chain of SPIB (Q01892 whole entry): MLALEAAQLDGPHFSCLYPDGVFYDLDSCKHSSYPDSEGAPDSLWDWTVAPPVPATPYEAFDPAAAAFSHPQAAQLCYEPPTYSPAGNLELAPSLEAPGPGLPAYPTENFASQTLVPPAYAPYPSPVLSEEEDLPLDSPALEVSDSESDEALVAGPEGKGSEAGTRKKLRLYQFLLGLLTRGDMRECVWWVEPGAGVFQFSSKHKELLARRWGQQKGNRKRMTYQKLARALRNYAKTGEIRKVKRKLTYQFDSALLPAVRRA
# Chain of ELF1 (P32519 whole entry): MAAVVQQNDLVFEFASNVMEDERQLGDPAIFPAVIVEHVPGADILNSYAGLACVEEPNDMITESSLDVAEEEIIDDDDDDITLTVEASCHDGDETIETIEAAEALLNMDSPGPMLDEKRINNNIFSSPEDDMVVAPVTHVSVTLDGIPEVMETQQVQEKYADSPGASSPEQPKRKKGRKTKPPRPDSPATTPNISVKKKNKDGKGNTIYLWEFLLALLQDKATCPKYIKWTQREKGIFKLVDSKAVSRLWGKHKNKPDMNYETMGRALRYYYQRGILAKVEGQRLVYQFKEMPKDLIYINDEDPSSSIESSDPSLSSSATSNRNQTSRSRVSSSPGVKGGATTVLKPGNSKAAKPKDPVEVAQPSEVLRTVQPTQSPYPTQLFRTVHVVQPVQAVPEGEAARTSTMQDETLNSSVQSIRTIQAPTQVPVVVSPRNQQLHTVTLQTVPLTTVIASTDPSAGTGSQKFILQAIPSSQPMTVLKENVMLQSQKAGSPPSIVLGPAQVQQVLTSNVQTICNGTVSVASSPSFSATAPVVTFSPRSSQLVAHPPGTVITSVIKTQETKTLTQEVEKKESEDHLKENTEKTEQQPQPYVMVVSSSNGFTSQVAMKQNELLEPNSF
# Chain of ETV5 (P41161 whole entry): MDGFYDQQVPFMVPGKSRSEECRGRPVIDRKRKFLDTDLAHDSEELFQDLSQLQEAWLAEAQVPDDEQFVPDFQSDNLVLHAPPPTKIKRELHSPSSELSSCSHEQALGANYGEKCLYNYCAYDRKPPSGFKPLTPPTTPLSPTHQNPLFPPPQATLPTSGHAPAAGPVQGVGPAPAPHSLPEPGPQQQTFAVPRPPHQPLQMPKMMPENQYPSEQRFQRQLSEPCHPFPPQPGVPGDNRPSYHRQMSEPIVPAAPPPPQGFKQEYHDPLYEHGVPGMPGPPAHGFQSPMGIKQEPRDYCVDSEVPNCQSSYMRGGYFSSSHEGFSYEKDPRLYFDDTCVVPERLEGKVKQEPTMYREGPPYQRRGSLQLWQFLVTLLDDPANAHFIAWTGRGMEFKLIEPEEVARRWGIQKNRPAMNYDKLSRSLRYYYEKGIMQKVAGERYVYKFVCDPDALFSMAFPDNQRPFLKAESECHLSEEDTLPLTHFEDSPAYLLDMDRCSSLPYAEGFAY
# Chain of ETV1 (P50549 whole entry): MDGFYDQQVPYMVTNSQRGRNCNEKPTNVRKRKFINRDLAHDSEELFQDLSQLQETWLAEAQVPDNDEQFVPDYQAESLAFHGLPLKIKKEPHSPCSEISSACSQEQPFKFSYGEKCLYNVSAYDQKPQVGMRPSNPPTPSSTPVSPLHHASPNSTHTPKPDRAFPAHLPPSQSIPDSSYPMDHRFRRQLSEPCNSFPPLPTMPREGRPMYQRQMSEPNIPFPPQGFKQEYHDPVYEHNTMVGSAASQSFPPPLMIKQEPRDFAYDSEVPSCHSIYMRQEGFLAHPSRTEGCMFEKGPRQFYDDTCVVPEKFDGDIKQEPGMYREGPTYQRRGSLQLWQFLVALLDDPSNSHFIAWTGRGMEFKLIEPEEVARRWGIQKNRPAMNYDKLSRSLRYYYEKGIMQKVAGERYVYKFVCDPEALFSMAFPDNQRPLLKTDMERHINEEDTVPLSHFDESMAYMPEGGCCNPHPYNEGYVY
# Chain of HSF1 (Q00613 whole entry): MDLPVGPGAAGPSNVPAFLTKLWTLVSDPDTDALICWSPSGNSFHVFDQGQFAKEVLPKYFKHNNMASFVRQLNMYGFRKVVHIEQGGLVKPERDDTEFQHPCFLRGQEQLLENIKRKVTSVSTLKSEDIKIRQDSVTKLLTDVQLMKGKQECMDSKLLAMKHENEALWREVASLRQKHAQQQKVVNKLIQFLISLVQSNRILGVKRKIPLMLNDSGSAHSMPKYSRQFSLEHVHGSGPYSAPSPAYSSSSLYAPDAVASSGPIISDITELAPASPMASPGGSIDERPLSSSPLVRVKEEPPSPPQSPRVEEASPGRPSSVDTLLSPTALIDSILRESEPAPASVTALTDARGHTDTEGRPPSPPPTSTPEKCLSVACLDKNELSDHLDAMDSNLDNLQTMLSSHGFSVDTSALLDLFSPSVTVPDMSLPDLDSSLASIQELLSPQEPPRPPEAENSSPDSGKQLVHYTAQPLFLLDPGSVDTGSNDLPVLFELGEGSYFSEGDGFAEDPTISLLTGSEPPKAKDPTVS
# Chain of CRX (O43186 whole entry): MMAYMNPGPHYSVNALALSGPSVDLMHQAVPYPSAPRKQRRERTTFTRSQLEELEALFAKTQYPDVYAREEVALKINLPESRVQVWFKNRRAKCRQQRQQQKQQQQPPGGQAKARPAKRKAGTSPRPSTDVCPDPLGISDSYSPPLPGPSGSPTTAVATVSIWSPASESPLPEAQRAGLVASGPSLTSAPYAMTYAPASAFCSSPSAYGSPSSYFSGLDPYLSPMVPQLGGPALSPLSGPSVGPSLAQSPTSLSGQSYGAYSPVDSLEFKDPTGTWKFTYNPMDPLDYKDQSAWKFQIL
# Chain of ELF4 (Q99607 whole entry): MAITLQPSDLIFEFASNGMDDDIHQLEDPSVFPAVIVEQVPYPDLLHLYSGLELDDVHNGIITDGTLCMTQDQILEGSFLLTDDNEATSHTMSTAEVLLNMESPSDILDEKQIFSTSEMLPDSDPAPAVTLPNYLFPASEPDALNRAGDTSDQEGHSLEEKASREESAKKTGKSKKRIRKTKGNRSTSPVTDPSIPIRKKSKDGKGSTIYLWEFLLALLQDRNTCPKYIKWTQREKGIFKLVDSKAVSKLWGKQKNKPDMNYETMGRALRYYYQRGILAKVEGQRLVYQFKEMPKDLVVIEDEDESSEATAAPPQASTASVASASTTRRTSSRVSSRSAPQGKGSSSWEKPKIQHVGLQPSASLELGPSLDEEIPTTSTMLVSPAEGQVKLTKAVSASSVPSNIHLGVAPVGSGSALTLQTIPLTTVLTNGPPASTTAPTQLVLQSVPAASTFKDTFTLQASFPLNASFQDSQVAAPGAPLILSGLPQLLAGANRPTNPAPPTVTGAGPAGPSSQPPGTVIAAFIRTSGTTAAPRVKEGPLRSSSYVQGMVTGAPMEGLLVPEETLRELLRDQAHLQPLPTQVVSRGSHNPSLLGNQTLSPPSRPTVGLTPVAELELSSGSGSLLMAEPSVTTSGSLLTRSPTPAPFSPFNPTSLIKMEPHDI
sequence,measurement,setting,value
GGCTCT,binding signal,[1],"1.15 fold enrichment (6-mer frequency, TF over GST control)"
same,binding signal,[2],"1.23 fold enrichment (6-mer frequency, TF over GST control)"
same,binding signal,[3],"1.23 fold enrichment (6-mer frequency, TF over GST control)"
same,binding signal,[4],"1.26 fold enrichment (6-mer frequency, TF over GST control)"
same,binding signal,[5],"1.29 fold enrichment (6-mer frequency, TF over GST control)"
same,binding signal,[6],"1.27 fold enrichment (6-mer frequency, TF over GST control)"
same,binding signal,[7],"1.18 fold enrichment (6-mer frequency, TF over GST control)"
same,binding signal,[8],"1.26 fold enrichment (6-mer frequency, TF over GST control)"
same,binding signal,[9],"1.42 fold enrichment (6-mer frequency, TF over GST control)"
same,binding signal,[10],"1.35 fold enrichment (6-mer frequency, TF over GST control)"
same,binding signal,[11],"1.19 fold enrichment (6-mer frequency, TF over GST control)"
same,binding signal,[12],"1.32 fold enrichment (6-mer frequency, TF over GST control)"
same,binding signal,[13],"1.34 fold enrichment (6-mer frequency, TF over GST control)"
same,binding signal,[14],"1.37 fold enrichment (6-mer frequency, TF over GST control)"
same,binding signal,[15],"1.22 fold enrichment (6-mer frequency, TF over GST control)"
same,binding signal,[16],"1.4 fold enrichment (6-mer frequency, TF over GST control)"
same,binding signal,[17],"1.44 fold enrichment (6-mer frequency, TF over GST control)"
same,binding signal,[18],"1.27 fold enrichment (6-mer frequency, TF over GST control)"
same,binding signal,[19],"1.42 fold enrichment (6-mer frequency, TF over GST control)"
